Drawing on publication PMC10726135, “HNF4α isoforms regulate the circadian balance between carbohydrate and lipid metabolism in the liver”, this text covers binding signal for 54 sequences.

Whole data set: some 18,000 sequences, median “log2 normalized intensity” near 0.39, cut for the highest 2% near 6.6. The sample holds the highest values, similar sequences and a random draw of the others, so the mix is not that of the screen.

In the experiment the target is T1, HNF4alpha2 (COS-7 nuclear extract) (Homo sapiens, UniProt P41235 1-474).
T1 sequence: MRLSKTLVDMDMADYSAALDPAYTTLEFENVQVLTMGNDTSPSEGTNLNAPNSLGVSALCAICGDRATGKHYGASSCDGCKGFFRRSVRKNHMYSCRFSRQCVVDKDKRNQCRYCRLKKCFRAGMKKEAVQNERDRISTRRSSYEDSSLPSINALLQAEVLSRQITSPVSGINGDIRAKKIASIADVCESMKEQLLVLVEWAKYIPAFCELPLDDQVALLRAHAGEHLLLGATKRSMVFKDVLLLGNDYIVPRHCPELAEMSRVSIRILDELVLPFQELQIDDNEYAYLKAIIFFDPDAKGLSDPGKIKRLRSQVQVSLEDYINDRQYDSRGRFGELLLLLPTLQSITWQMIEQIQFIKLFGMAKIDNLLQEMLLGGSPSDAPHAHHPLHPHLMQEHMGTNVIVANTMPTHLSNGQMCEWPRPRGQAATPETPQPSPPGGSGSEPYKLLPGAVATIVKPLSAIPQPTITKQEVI
As to the kind of experiment: protein-binding microarray; COS-7 nuclear extract on double-stranded Agilent 4x180k PBM; binding buffer, salt, pH and temperature not given in the material; high values mean tight binding. The note with it: chain copies: 2; label: 3' end of strand 1 on the slide; dsDNA, one strand shown. The procedure, abridged:
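Nuclear extracts came from COS-7 cells transiently transfected by CaPO4 with a human HNF4α isoform expression vector. They were applied to a custom Agilent SurePrint G3 4x180k array of ~60-nt oligonucleotides, made double-stranded, with ~44,000 test sequences spotted in quadruplicate. Bound HNF4α was imaged at 2-µm resolution on an Agilent G2565CA scanner. Binding signal was taken as background-corrected, normalized gProcessedSignal from Agilent software.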
Regarding “AGGTGACCTTTGCTCCGGTTCCCAATAAGTGCCTAGGGAGATTAGAGTATCGGTCGA”, the binding signal came out at 5.06 log2 normalized intensity.

As for “TCACAGTGTGGGGCAAATCTGAGGTCAAAGGCCTAGGGAGATTAGAGTATCGGTCGA”, the binding signal is 2.22 log2 normalized intensity.

“AAGATGGGCATTAGGTGGACAGGGGTGTGTGCCTAGGGAGATTAGAGTATCGGTCGA”: the binding signal was 1.78 log2 normalized intensity. The same measure for “GGGCGAGAGAGTTCTATGGGATGACCTTTGGCCTAGGGAGATTAGAGTATCGGTCGA”: 6.25 log2 normalized intensity; for “GCAAGCTTGACCTTTGATCCAGGCTCAGTGGCCTAGGGAGATTAGAGTATCGGTCGA”: 7.48 log2 normalized intensity. For “CTTTGGCCAAGGGCAGTGTTTGCCCAGCTTGCCTAGGGAGATTAGAGTATCGGTCGA” the value was 0.106 log2 normalized intensity; for “AGCACACCTTTTTTTCATGCAAATTTCCGTGCCTAGGGAGATTAGAGTATCGGTCGA”, 0.118 log2 normalized intensity. For “TCCAGATCAAGGATTTTTTCTTGGACTTTGGCCTAGGGAGATTAGAGTATCGGTCGA”, the binding signal was found to be 5.42 log2 normalized intensity.

Consider “TGCTCAGGGAGAAGCAAATATGTGTCCTCTGCCTAGGGAGATTAGAGTATCGGTCGA”, for which the binding signal stood at 0.314 log2 normalized intensity.

Turning to “TCTGGTGCCAAGGAGCCTCTGCAACCTTTGGCCTAGGGAGATTAGAGTATCGGTCGA”, the binding signal was found to be 2.46 log2 normalized intensity. For “ATCAAGGATTTTTTCTTGGACTTTGGTCATGCCTAGGGAGATTAGAGTATCGGTCGA” the value was 8.1 log2 normalized intensity; for “AAGACAGGGGCTATTTCTGACCTTTGCACCGCCTAGGGAGATTAGAGTATCGGTCGA”, 9.65 log2 normalized intensity. The same measure for “AACAGTGAATGTTTCGTAATATTTAGGTGTGCCTAGGGAGATTAGAGTATCGGTCGA”: 1.49 log2 normalized intensity. Turning to “GGTGAGTCTTTGCCCCTGGACTTTGAATTTGCCTAGGGAGATTAGAGTATCGGTCGA”, the binding signal is 4.94 log2 normalized intensity. With “TCAGAAACAGGAATTCAAAGGTGCAAAGGTGCCTAGGGAGATTAGAGTATCGGTCGA”, the binding signal was 2.06 log2 normalized intensity.

Turning to “AAAGAGCCATGGACTGCTGACCTTTGAACCGCCTAGGGAGATTAGAGTATCGGTCGA”, the binding signal stood at 9.3 log2 normalized intensity. The same measure for “TAGGCCACCTGTGTCAACATGGACTTTGTTGCCTAGGGAGATTAGAGTATCGGTCGA”: 5.86 log2 normalized intensity; for “CATCTACCAGCGTAATTCTGGCTCTTTGAGGCCTAGGGAGATTAGAGTATCGGTCGA”: 0.87 log2 normalized intensity; for “TTACAACGCTGTTGTCTGTGACTGGGGTCAGCCTAGGGAGATTAGAGTATCGGTCGA”: 3.66 log2 normalized intensity. For “GTCCTTGATAAGCAAGATGACTTTGGTCTAGCCTAGGGAGATTAGAGTATCGGTCGA” the value was 1.78 log2 normalized intensity; for “GTAGGGCCAATCTCTGGCATGTATTTATCAGCCTAGGGAGATTAGAGTATCGGTCGA”, 0.384 log2 normalized intensity; for “TATCTGGTTCAAAGGTCATTTCTGCTTGCAGCCTAGGGAGATTAGAGTATCGGTCGA”, 5.75 log2 normalized intensity.

“GGGTGGTGGTTACCGGCAGAGGCTGCAGAGGCCTAGGGAGATTAGAGTATCGGTCGA”: the binding signal amounted to 0.249 log2 normalized intensity.

For “TAATCCCTGAGCCTGGACCTTGGAATGTCAGCCTAGGGAGATTAGAGTATCGGTCGA”, the binding signal was determined as 3.33 log2 normalized intensity. The same measure for “AAAGGGACTCATCTCCAAACGAGACTTTGGGCCTAGGGAGATTAGAGTATCGGTCGA”: 1.6 log2 normalized intensity. For “CATCTTTGAGCTGGATGACCTTTGTCCTGGGCCTAGGGAGATTAGAGTATCGGTCGA” the value was 8.57 log2 normalized intensity. “ATACGATAATGTCAAACATCTTATATCAACGCCTAGGGAGATTAGAGTATCGGTCGA”: the binding signal was 0.675 log2 normalized intensity. For “TTCTTCTGGTTCTGCAAGGCAACTGACCTTGCCTAGGGAGATTAGAGTATCGGTCGA” the value was 3.64 log2 normalized intensity; for “AATCCCCTTCAAGTCTGAGATGAAGAGGCCGCCTAGGGAGATTAGAGTATCGGTCGA”, 0.649 log2 normalized intensity; for “TATTTGGATAATGTGCCCTTTGTACCTGGGGCCTAGGGAGATTAGAGTATCGGTCGA”, 7.01 log2 normalized intensity. “TTTGGTGAGGCCCCAGTGTCAATTCTCATTGCCTAGGGAGATTAGAGTATCGGTCGA”: the binding signal was found to be 1.82 log2 normalized intensity.

With “GAGGTTCCTGGAACTCTGACCTTTGCCCCCGCCTAGGGAGATTAGAGTATCGGTCGA”, the binding signal is 10.5 log2 normalized intensity.

“CTTGGGGGAGGAGGGCAACCTTTGAACTGGGCCTAGGGAGATTAGAGTATCGGTCGA”: the binding signal was 5.3 log2 normalized intensity. For the sequence “GGCTGAATGGGCAAAGGTCACAAGAGGTGCGCCTAGGGAGATTAGAGTATCGGTCGA”, the binding signal came out at 4.6 log2 normalized intensity. Take “AGTGCGATGATCATGGCTCACTGCACCTTGGCCTAGGGAGATTAGAGTATCGGTCGA”: the binding signal was 0.629 log2 normalized intensity.

With “AGAAGTTGGACTTTGTACATTCCAAATACGGCCTAGGGAGATTAGAGTATCGGTCGA”, the binding signal was determined as 6.88 log2 normalized intensity.

Consider “TTGAAGCAGAGTGTCCCATATCACATTTTAGCCTAGGGAGATTAGAGTATCGGTCGA”, for which the binding signal stood at 0.955 log2 normalized intensity. The same measure for “TTTGAAGTTTAGAGATGCCTATAGGGTCTTGCCTAGGGAGATTAGAGTATCGGTCGA”: 0.736 log2 normalized intensity; for “ATGTGACCTTTTGGACCACAGAGTGACCTGGCCTAGGGAGATTAGAGTATCGGTCGA”: 5.16 log2 normalized intensity.

Take “CAGGACTGCGTAACTTACAGTGCACTTTGAGCCTAGGGAGATTAGAGTATCGGTCGA”: the binding signal amounted to 4.9 log2 normalized intensity. In the case of “AATTCACGTCATTTTGTCACCTACATGTGAGCCTAGGGAGATTAGAGTATCGGTCGA”, the binding signal was determined as 1.67 log2 normalized intensity.

With “CCTTGGATCTCCTGCACCTGAACTTTGCTCGCCTAGGGAGATTAGAGTATCGGTCGA”, the binding signal was 6.35 log2 normalized intensity. The same measure for “GCATTAACATCAACATGGACTTTGAGTCATGCCTAGGGAGATTAGAGTATCGGTCGA”: 6.21 log2 normalized intensity; for “GGAGAGGATGGGGACAAAGGTCAAGAAAGCGCCTAGGGAGATTAGAGTATCGGTCGA”: 5.86 log2 normalized intensity; for “TACCCCTGTGGTTGACCTTTAGTCTCTAGCGCCTAGGGAGATTAGAGTATCGGTCGA”: 6.48 log2 normalized intensity.

Turning to “ATGTTAGTCTTGAGTCCCAAAGTCCAAAGGGCCTAGGGAGATTAGAGTATCGGTCGA”, the binding signal worked out at 5.42 log2 normalized intensity.

Consider “AGTGGACTTTGACCTTGTTTTCAATGACTAGCCTAGGGAGATTAGAGTATCGGTCGA”, for which the binding signal turned out to be 7.31 log2 normalized intensity. As for “CAGATGTTTCTGCAAGCACACTGTCCTGCTGCCTAGGGAGATTAGAGTATCGGTCGA”, the binding signal was found to be -0.824 log2 normalized intensity. “CTGAAGAATTTGGACTTTGCACTAAAAGCCGCCTAGGGAGATTAGAGTATCGGTCGA”: the binding signal is 6.95 log2 normalized intensity. Turning to “CCTCTGCACCCCACCAAGGACTGGACCACCGCCTAGGGAGATTAGAGTATCGGTCGA”, the binding signal was 2.34 log2 normalized intensity. Regarding “AGTCTTGAGTCCCAAAGTCCAAAGGCAGTCGCCTAGGGAGATTAGAGTATCGGTCGA”, the binding signal was determined as 2.83 log2 normalized intensity. The same measure for “GTGTGACCTTTGCCTTCTTGACATCTCTCTGCCTAGGGAGATTAGAGTATCGGTCGA”: 4.43 log2 normalized intensity. On to “CTCGAGGTGGACTTTCCCCCCTCACACTTTGCCTAGGGAGATTAGAGTATCGGTCGA”, for which the binding signal stood at 5.25 log2 normalized intensity.

On to “AGAATCATCTTTGAGCTGGATGACCTTTGTGCCTAGGGAGATTAGAGTATCGGTCGA”, for which the binding signal amounted to 7.46 log2 normalized intensity.
